Reference: PMC13494018

B1: design_623_6e2e8b1f-5d9a-4413-9869-27a184816b12_1303_dldesign_0_cycle1_af2pred (protein)
chain: AAAQADALTARGKELYAEGKKKYKEGKKEEAAKLFFEAANDYMRAASLYSKVDPAQAVAALEQMEKAIEEYKKAKE
B2: design_623_6e2e8b1f-5d9a-4413-9869-27a184816b12_1349_dldesign_0_cycle1_af2pred (protein)
chain: DRLREIAAALAKEVAEATGADPATTEKLAELLAAVLEANQQGPEAFAAAYSKLVDFTVSTGSDALLAKAGAAVSRGLRALG
B3: design_623_6e2e8b1f-5d9a-4413-9869-27a184816b12_1293_dldesign_0_cycle1_af2pred (protein)
chain: DAIRARAAEVKERAERLLEEGKRLPEIEEQVREMAESAKALADDALAAAATDPAQARLALAAAEALVRSLELLVERAKEEA
B4: design_622_fcc41892-afde-4fb9-b6e8-b664fffd6a75_1948_dldesign_0_cycle1_af2pred (protein)
chain: SEEALLLANQGVALASQGLIAGDDAKVKEGIKKIEEAKKLASPELAKTFDKLKATVEAMAAGTAAARAAAAAAA
B5: design_623_6e2e8b1f-5d9a-4413-9869-27a184816b12_997_dldesign_0_cycle1_af2pred (protein)
chain: EGEKLWKEAKALTDQAKALAAQAQATTDAAQAKQYAIEAAAATTEAMRLASEAARLLGPEKQEEANRLVQEATQALVAATQAAQALA
B6: design_622_fcc41892-afde-4fb9-b6e8-b664fffd6a75_2191_dldesign_0_cycle1_af2pred (protein)
chain: MKEEVEKLKKEAEKLVKEAKAAAEAGDSGKAVSLASEAFKVARELEKLPESKELGKELKAKAHEVLTLAAK
B7: design_623_6e2e8b1f-5d9a-4413-9869-27a184816b12_532_dldesign_0_cycle1_af2pred (protein)
chain: AAVAAAIAAGEAAIKTVEALTKQAKTATPEERKAIAEQLRAAAVTLMNAAVASSPAYSPKFGAAAVEALQAAAEAG
B8: design_622_fcc41892-afde-4fb9-b6e8-b664fffd6a75_1878_dldesign_0_cycle1_af2pred (protein)
chain: GRQQELNQALGLTLEAAKKASELNKEVLPLVNEAASLIAKAYLTGDKELLKKAIEKLKKAAELASEEVKVLLKKAAEHAKKAIEL
B9: design_622_fcc41892-afde-4fb9-b6e8-b664fffd6a75_1677_dldesign_0_cycle1_af2pred (protein)
chain: MEELEELKERSEEVKKRAEEAKKKGEELKKKSPKTAVAGNAVIALAKSAKELAEDPEKVEQAEKVLEIAEAIIKAA
B10: design_622_fcc41892-afde-4fb9-b6e8-b664fffd6a75_2329_dldesign_0_cycle1_af2pred (protein)
chain: AALREEAKKRVDAAVAAADAAAAADPLAGAIAYGELAVETARLAAELARADPAAGAEMRAKLVDISQKAIALALAAG
B11: design_622_fcc41892-afde-4fb9-b6e8-b664fffd6a75_1795_dldesign_0_cycle1_af2pred (protein)
chain: ANAQLAKGYLTAGQVYLQSPDAAYQEQAATAAQAAAAYAEADPAMADLAKQAKALEAEAKAKAAAAKAAA
B12: design_622_fcc41892-afde-4fb9-b6e8-b664fffd6a75_1828_dldesign_0_cycle1_af2pred (protein)
chain: EAAAREAAARRLAAALEAAEAAAAGPLGPRVAVAAAEVALEVLAAHPRLSPEAVRAAHRLLVLGGRAAGILAA
B13: design_623_6e2e8b1f-5d9a-4413-9869-27a184816b12_569_dldesign_0_cycle1_af2pred (protein)
chain: NAAAQATVAAIVKQLRKRAEEEAGNPEIAKALKDGAEAVKEAGKKGIGAAVETLKETYAKVAELRAAQAAA
B14: design_623_6e2e8b1f-5d9a-4413-9869-27a184816b12_254_dldesign_0_cycle1_af2pred (protein)
chain: DDLTQAQIALAAAQALIKNAKAVLEDKSASEETLKSAAEAMEVAIQLAKQAEKLAKKADPELAKKAKEVKKEAEKVKKELEKKI
B15: design_623_6e2e8b1f-5d9a-4413-9869-27a184816b12_67_dldesign_0_cycle1_af2pred (protein)
chain: SREEELERVEEAIATARDVLAGAELTAAQVSPELAAAALRSAARTAVVLFEGEARRAEDEEARERLRKAAEEARKVAA
B16: design_623_6e2e8b1f-5d9a-4413-9869-27a184816b12_1352_dldesign_0_cycle1_af2pred (protein)
chain: AAEARKAEAVARAKAAAQNAKLVAEGAGEAFAAEAAEVAALAKQAATSTAEEAEKLAEQAAAKTVAMTRAAIALHAAA
B17: design_622_fcc41892-afde-4fb9-b6e8-b664fffd6a75_2349_dldesign_0_cycle1_af2pred (protein)
chain: LTEELARETARGQRYAAELIALDPAAQELLEQVRRLSAAALQALLAGDEELAKKLAEEVKRLAEEIKARAEALK
B18: design_622_fcc41892-afde-4fb9-b6e8-b664fffd6a75_1610_dldesign_0_cycle1_af2pred (protein)
chain: DDAAKLASLREFLAQLVEIAKAGNAEQARVMARNARAAARSVAAAVASAAEALALGAEAEAEILAIAQEKAAAA
B19: design_622_fcc41892-afde-4fb9-b6e8-b664fffd6a75_2129_dldesign_0_cycle1_af2pred (protein)
chain: AAAEAAARAALLAEGLALAHQAATFAAMAEYSPGVAPLAERARARLEAVTAAATPEVAAEIRAAYEASLARVRAALA
B20: design_623_6e2e8b1f-5d9a-4413-9869-27a184816b12_258_dldesign_0_cycle1_af2pred (protein)
chain: ASEAAAQTITRGVAELRERFADLSPEALAALAAAQQAALLAAIQGDFEAAAAEVVRGAEAVGAISPHTEEIRALGRATAERILALA
B21: design_623_6e2e8b1f-5d9a-4413-9869-27a184816b12_1233_dldesign_0_cycle1_af2pred (protein)
chain: DAATQAKVKELAEKALNGTPEEAYKATAEAFKISEQAGMEVLAAAAKGKPENAHAALSAYAAGLVAAKKAA
B22: design_622_fcc41892-afde-4fb9-b6e8-b664fffd6a75_1873_dldesign_0_cycle1_af2pred (protein)
chain: NALVQAGKIAAQAAVSLAKNAIAHADEMSPEGLQGAIDVATALIEYAEKAAKEDPEVAKLVEEAKKLVAEAKAVLAAR
B23: design_623_6e2e8b1f-5d9a-4413-9869-27a184816b12_873_dldesign_0_cycle1_af2pred (protein)
chain: SENVKKAKALAAKSKELLEKAKKGDAETAQKALKEISKLANELAKLATSSPAADQAATNAALAVAVEAAEEASKIAREKKA
B24: design_623_6e2e8b1f-5d9a-4413-9869-27a184816b12_1170_dldesign_0_cycle1_af2pred (protein)
chain: MSQAVLNTAKIAIETAGRSSPEEAKKLVEQAVDIASSASDENKKELVKYAKELAKKDPSSKEFYEAAAKKIEATL
B25: design_623_6e2e8b1f-5d9a-4413-9869-27a184816b12_824_dldesign_0_cycle1_af2pred (protein)
chain: MEEKIKEAEKLYLEGLKAAGAAHAAIVKGDVAAAKKALEKLKEIAEKLKELGKESEEAKKIAENAEKLYEVTKAAVDAAAAA
B26: design_623_6e2e8b1f-5d9a-4413-9869-27a184816b12_681_dldesign_0_cycle1_af2pred (protein)
chain: MEEIKEKAKELAETVEAIGEELAKFGLETGNENAITAGVNTAKHVAKYAERLSPEAGKIAEKTKEKVEKLGKKAKAEIAA
B27: design_622_fcc41892-afde-4fb9-b6e8-b664fffd6a75_2288_dldesign_0_cycle1_af2pred (protein)
chain: SAEEEVLAKVKELRDKVEAAAADPAKAAEGAALAQEALAFLEENLPVIRAGGQELKDAVHALLRAIARHNAVYN
B28: design_622_fcc41892-afde-4fb9-b6e8-b664fffd6a75_2272_dldesign_0_cycle1_af2pred (protein)
chain: DEAKKQLEIATKMAEYALKQAEAALKDGRTAGTVVPAQVKTLKLLAESAEATGLEEAKKKAEEFKKKAKELEKAAEKAK
B29: design_622_fcc41892-afde-4fb9-b6e8-b664fffd6a75_2371_dldesign_0_cycle1_af2pred (protein)
chain: SAAAAESNQELAKQLKAIAQANAKAGDAEAVERVARSAAAAAKAVSEHPEAQKALTEAAKEAQKLAQQVKAA
B30: design_622_fcc41892-afde-4fb9-b6e8-b664fffd6a75_1477_dldesign_0_cycle1_af2pred (protein)
chain: GEAVQTAVDALKLLSEERRRAAALVAADPENAEARAILERLEESFRAVARAAANPATAQEVGEAGIAEAERARERLAALA
B31: design_623_6e2e8b1f-5d9a-4413-9869-27a184816b12_890_dldesign_0_cycle1_af2pred (protein)
chain: SPAARLMEATYRRLEEALEKLERAEELSPEEVLEAARLAEANARFARLAGRQAAAEEGTAEAAEAAAKAEALAEEAEEKAREARERLE
B32: design_623_6e2e8b1f-5d9a-4413-9869-27a184816b12_287_dldesign_0_cycle1_af2pred (protein)
chain: AAAAKAALAAAKAKADEVAKYAEEVDPELGKEIKAKQADLTKAAQDGLAISPALAKGAANMLAAYAESAKKKAEKLAKEK
B33: design_623_6e2e8b1f-5d9a-4413-9869-27a184816b12_1242_dldesign_0_cycle1_af2pred (protein)
chain: AAARRTALGLQRGASVIAYAKEVGVPEAGRRAGLLVVLALAGGAALGAAAAAAAEALAEELAAAGYPGFGTFVRGILRAARAEAA
B34: design_622_fcc41892-afde-4fb9-b6e8-b664fffd6a75_2361_dldesign_0_cycle1_af2pred (protein)
chain: EQEKKAKELLKKVKELAKKAEETIKAGIAAGLPKEEIVGKGGELVVEAAKKAAELARVGTPEQAAEARKIVAAAIKYLLKVAAA
B35: design_623_6e2e8b1f-5d9a-4413-9869-27a184816b12_221_dldesign_0_cycle1_af2pred (protein)
chain: EEEEKRAAAKEAAALLEAAADDPATRGELVLQAIALLTRYPELAPYASAATRALALAAQEGVAAGAAALREVAAGVKALAE
B36: design_623_6e2e8b1f-5d9a-4413-9869-27a184816b12_1249_dldesign_0_cycle1_af2pred (protein)
chain: AEAAKAAALEVLALAQEYYDQAKKNAAKIAPEKLKKADEAYAKALAALAAGDYGLAAHYAMLAYSYSSTGLQEA
B37: design_623_6e2e8b1f-5d9a-4413-9869-27a184816b12_262_dldesign_0_cycle1_af2pred (protein)
chain: GAAEARAQAEKTFAEAIEVGKEALKEAEKLKEKDKEKAEKYIKKINELLHELFRAMALSMTDPEAGLKAIEEQLKKLKEVLKEIKE
B38: design_622_fcc41892-afde-4fb9-b6e8-b664fffd6a75_1801_dldesign_0_cycle1_af2pred (protein)
chain: QALLEAASAIVEAAELAAKEVGPAAANALLTEAGKLLATGEAGLKAAVAEIDKVAKQASPEVAKKLLELRDKAAA

Molecular target: CD276, Q5ZPR3
Sequence (Q5ZPR3 whole entry): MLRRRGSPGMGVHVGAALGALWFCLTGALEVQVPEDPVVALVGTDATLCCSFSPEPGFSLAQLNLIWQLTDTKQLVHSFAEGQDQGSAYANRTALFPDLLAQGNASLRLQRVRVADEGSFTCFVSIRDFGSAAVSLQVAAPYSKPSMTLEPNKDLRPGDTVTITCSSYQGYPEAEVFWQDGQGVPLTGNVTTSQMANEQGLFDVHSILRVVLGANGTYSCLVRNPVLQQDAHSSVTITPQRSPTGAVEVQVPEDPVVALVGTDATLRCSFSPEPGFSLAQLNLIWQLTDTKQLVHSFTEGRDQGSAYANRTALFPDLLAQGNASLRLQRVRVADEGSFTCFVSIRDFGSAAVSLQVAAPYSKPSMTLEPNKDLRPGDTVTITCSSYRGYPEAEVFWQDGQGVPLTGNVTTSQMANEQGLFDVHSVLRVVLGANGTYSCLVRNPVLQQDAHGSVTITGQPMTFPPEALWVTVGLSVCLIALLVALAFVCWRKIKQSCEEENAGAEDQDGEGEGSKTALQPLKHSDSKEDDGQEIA

Binding in a display sort, inactive:
B1 not found
B2 not found
B3 not found
B4 not found
B5 not found
B6 not found
B7 not found
B8 not found
B9 not found
B10 not found
B11 not found
B12 not found
B13 not found
B14 not found
B15 not found
B16 not found
B17 not found
B18 not found
B19 not found
B20 not found
B21 not found
B22 not found
B23 not found
B24 not found
B25 not found
B26 not found
B27 not found
B28 not found
B29 not found
B30 not found
B31 not found
B32 not found
B33 not found
B34 not found
B35 not found
B36 not found
B37 not found
B38 not found
